# Measurements reported in PubChem BioAssay AID796 (Columbia University Molecular Screening Center, 2007).
# In all, about 94,000 compounds went through this assay and about 410 (0.44%) were called active.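 Rule for the calls: active = inhibition above about 30% together with a positive call from visual inspection of the well image (limit read from the data); inconclusive = inhibition above a set limit but visual check negative; inactive = inhibition not above a set limit, visual check negative.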 The sample as a whole holds a higher share of actives than the screen did.
# Experiment: inhibitors of IL-1B driven NFkB p65 nuclear import, primary screen, imaging, HUVEC, IL-1B stimulus, high-content imaging (AID 796);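 note: nuclear over cytoplasmic p65 intensity ratio measured by imaging; 0% = IL-1B stimulated DMSO wells and 100% = unstimulated DMSO wells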
# Conditions: HUVEC IL-1B NFkB p65 nuclear translocation imaging; at 2 µM; hits give high values
row,SMILES,inhibition
1,CC(C)(C)NS(=O)(=O)CC12CCC(CC1=O)C2(C)C (configuration not stated),12.7% (inactive)
2,Cc1nnc(SCC(=O)N/N=C/c2cn(-c3ccccc3)nc2-c2ccc(F)cc2)n1-c1ccccc1,16.3% (inactive)
3,Cn1c(CNc2nc(-c3ccccc3)cs2)nnc1SCC(=O)c1ccccc1,-14.8% (inactive)
4,Cc1ccc(N)cc1-n1c(C)ccc1C,4.3% (inactive)
5,CN(NC(=O)c1ccccc1)c1nc2ccccc2nc1C(F)(F)F,12.5% (inactive)
6,CCN(CC)CCNc1ccc(Cl)cc1[N+](=O)[O-],-11.6% (inactive)
7,CC(C)(C)c1ccc(C(=O)CSc2ncn[nH]2)cc1,-29.2% (inactive)
8,CCOc1ccccc1NC(=O)C1CCCN(C(=O)Nc2ccccc2)C1 (configuration not stated),40.5% (active)
9,O=C(Nc1ccccc1-c1nnn(CC(=O)N2CCCc3ccccc32)n1)c1cccc(Cl)c1,9.4% (inactive)
10,COc1ccc(S(=O)(=O)Nc2ccc(F)cc2)c(C)c1C,74% (active)
11,COc1cccc(/C=N/NC(=O)c2cccc([N+](=O)[O-])c2)c1OS(=O)(=O)c1ccc(C)cc1,1.2% (inactive)
12,Nc1ccc(-c2sc(N)nc2-c2ccccc2)cc1,1.6% (inactive)
13,Cc1cc(C)cc(N(CC(=O)Nc2c(C)n(C)n(-c3ccccc3)c2=O)S(C)(=O)=O)c1,-3.1% (inactive)
14,O=S1(=O)C=C(SCCN2CCCC2)c2ccccc21,-1.4% (inactive)
15,O=S(=O)(/N=C(/Nc1ccccn1)c1ccccc1)c1ccc(Cl)cc1,-20.6% (inactive)
16,OC(c1ccccc1)c1nccn1Cc1ccccc1 (configuration not stated),-26.3% (inactive)
17,CCOC(=O)c1c(N=CN(C)C)c(C#N)c2n1CCCC2,10.8% (inactive)
18,Cc1cccc(NC(=O)c2ccc(OCC(=O)NCc3ccccc3)cc2)c1C,12.8% (inactive)
19,Cc1cccc(-n2nc3c(c2NC(=O)c2ccc(Br)o2)CSC3)c1C,0% (inactive)
20,COc1cc(/C=N/O)cc(Br)c1OCc1cccc(Cl)c1,-0.3% (inactive)
21,COc1ccccc1OCc1nc2ccccc2s1,9.7% (inactive)
22,Cc1ccc(/C=N/NC(=O)C(NC(=O)c2ccccc2)c2n[nH]c(=O)c3ccccc23)cc1 (configuration not stated),-3.6% (inactive)
23,C=CCN1C(=O)C(Cc2cccc(Cl)c2)S/C1=N/N=C/c1ccco1 (configuration not stated),6.5% (inactive)
24,CC1(C)CC(=O)C=C(NCCN2CCNCC2)C1,-15.8% (inactive)
25,COc1ccc(C2=NOC3(CC(=O)N(c4ccc(Cl)cc4)C3=O)C2)c(OC)c1 (configuration not stated),0.4% (inactive)
26,C=CCOc1ccc(Cl)cc1CNCCCN1CCOCC1,5.6% (inactive)
27,COC(=O)c1ccc(C(=O)OC)c(NC(=S)N2CCCCC2)c1,8.4% (inactive)
